Test results taken from paper PMC5540273 (PLoS ONE, 2017).
Like-named read-outs stand apart in the source and are kept apart here.

Columns and labels:
FLT1 = conditions: concentration: 1 μM, replicates: in singlicate; n = 1
FLT3-autoinhibited = conditions: concentration: 1 μM, replicates: in singlicate; n = 1
FLT3 = conditions: concentration: 1 μM, replicates: in singlicate; n = 1
FLT4 = conditions: concentration: 1 μM, replicates: in singlicate; n = 1
FRK = conditions: concentration: 1 μM, replicates: in singlicate; n = 1
FYN = conditions: concentration: 1 μM, replicates: in singlicate; n = 1
GAK = conditions: concentration: 1 μM, replicates: in singlicate; n = 1
GCN2(Kin.Dom.2,S808G) = system: T1, GCN2(Kin.Dom.2,S808G); conditions: concentration: 1 μM, replicates: in singlicate; n = 1
T1 construct: gene EIF2AK4

GRK1 = conditions: concentration: 1 μM, replicates: in singlicate; n = 1
GRK2 = system: T2, GRK2; conditions: concentration: 1 μM, replicates: in singlicate; n = 1
T2 construct: gene ADRBK1

GRK3 = system: T3, GRK3; conditions: concentration: 1 μM, replicates: in singlicate; n = 1
T3 construct: gene ADRBK2

GRK4 = conditions: concentration: 1 μM, replicates: in singlicate; n = 1
GRK7 = conditions: concentration: 1 μM, replicates: in singlicate; n = 1
GSK3A = conditions: concentration: 1 μM, replicates: in singlicate; n = 1
GSK3B = conditions: n = 1
HASPIN = system: T4, HASPIN; conditions: concentration: 1 μM, replicates: in singlicate; n = 1
T4 construct: gene GSG2

HCK = conditions: concentration: 1 μM, replicates: in singlicate; n = 1
HIPK1 = conditions: concentration: 1 μM, replicates: in singlicate; n = 1
HIPK2 = conditions: concentration: 1 μM, replicates: in singlicate; n = 1
HIPK3 = conditions: concentration: 1 μM, replicates: in singlicate; n = 1
[1] = concentration: 1 μM, replicates: in singlicate
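Further: KINOMEscan kinase panel screen.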

For Cc1c(Cn2c(C)c(C)n3c(=O)cc(N4CCOCC4)nc23)cccc1C(F)(F)F [GSK2328680], the “%Inh” value (FLT1) was 8%, the “%Inh” value (FLT3-autoinhibited) was 0% and the “%Inh” value (FLT3) was 0%. The “%Inh” value (FLT4) was 0%, the “%Inh” value (FRK) was 6% and the “%Inh” value (FYN) was 2%. For the same compound, the “%Inh” value (GAK) was 8%, the “%Inh” value (GCN2(Kin.Dom.2,S808G)) was 0% and the “%Inh” value (GRK1) was 9%. The “%Inh” value (GRK2) was 0%, the “%Inh” value (GRK3) was 0% and the “%Inh” value (GRK4) was 0%. For the same compound, the “%Inh” value (GRK7) was 0%, the “%Inh” value (GSK3A) was 13% and the “%Inh” value (GSK3B; [1]) was 11%. For the same compound, the “%Inh” value (HASPIN) was 0%, the “%Inh” value (HCK) was 0% and the “%Inh” value (HIPK1) was 0%. For the same compound, the “%Inh” value (HIPK2) was 0% and the “%Inh” value (HIPK3) was 13%.

With COC(=O)c1cccc(NC(=O)NC2CCN(c3ccnc(Nc4ccc(F)cc4)n3)C2)c1 (centres unmarked) [GSK1379725] the “%Inh” value (FLT1) was 24%, the “%Inh” value (FLT3-autoinhibited) was 0% and the “%Inh” value (FLT3) was 0%. The “%Inh” value (FLT4) was 0%, the “%Inh” value (FRK) was 13% and the “%Inh” value (FYN) was 15%. The “%Inh” value (GAK) was 0%, the “%Inh” value (GCN2(Kin.Dom.2,S808G)) was 0% and the “%Inh” value (GRK1) was 5%. For the same compound, the “%Inh” value (GRK2) was 0%, the “%Inh” value (GRK3) was 38% and the “%Inh” value (GRK4) was 0%. The “%Inh” value (GRK7) was 0%, the “%Inh” value (GSK3A) was 0% and the “%Inh” value (GSK3B; [1]) was 0%. The “%Inh” value (HASPIN) was 0%, the “%Inh” value (HCK) was 0% and the “%Inh” value (HIPK1) was 0%. For the same compound, the “%Inh” value (HIPK2) was 0% and the “%Inh” value (HIPK3) was 0%.

For CN1c2ccc(-c3ccc(C(N)=O)cc3)cc2-c2[nH]ncc2S1(=O)=O, the “%Inh” value (FLT1) was 5%, the “%Inh” value (FLT3-autoinhibited) was 27% and the “%Inh” value (FLT3) was 31%. For the same compound, the “%Inh” value (FLT4) was 0%, the “%Inh” value (FRK) was 0% and the “%Inh” value (FYN) was 3%. The “%Inh” value (GAK) was 6%, the “%Inh” value (GCN2(Kin.Dom.2,S808G)) was 33% and the “%Inh” value (GRK1) was 1%. For the same compound, the “%Inh” value (GRK2) was 0%, the “%Inh” value (GRK3) was 0% and the “%Inh” value (GRK4) was 0%. The “%Inh” value (GRK7) was 0%, the “%Inh” value (GSK3A) was 25% and the “%Inh” value (GSK3B; [1]) was 13%. For the same compound, the “%Inh” value (HASPIN) was 28%, the “%Inh” value (HCK) was 0% and the “%Inh” value (HIPK1) was 41%. The “%Inh” value (HIPK2) was 23% and the “%Inh” value (HIPK3) was 19%.

CS(=O)(=O)CCNCc1nc(-c2ccc3ncnc(Nc4ccc5c(cnn5Cc5ccccc5)c4)c3c2)cs1.Cl.Cl [GW569716] was tested, and the “%Inh” value (FLT1) was 20%, the “%Inh” value (FLT3-autoinhibited) was 0% and the “%Inh” value (FLT3) was 0%. The “%Inh” value (FLT4) was 0%, the “%Inh” value (FRK) was 9% and the “%Inh” value (FYN) was 0%. For the same compound, the “%Inh” value (GAK) was 0%, the “%Inh” value (GCN2(Kin.Dom.2,S808G)) was 1% and the “%Inh” value (GRK1) was 0%. For the same compound, the “%Inh” value (GRK2) was 0%, the “%Inh” value (GRK3) was 41% and the “%Inh” value (GRK4) was 0%. For the same compound, the “%Inh” value (GRK7) was 0%, the “%Inh” value (GSK3A) was 0% and the “%Inh” value (GSK3B; [1]) was 0%. For the same compound, the “%Inh” value (HASPIN) was 18%, the “%Inh” value (HCK) was 0% and the “%Inh” value (HIPK1) was 0%. The “%Inh” value (HIPK2) was 0% and the “%Inh” value (HIPK3) was 0%.

With Nc1nccc(-c2c(-c3ccc(F)cc3)ncn2C2CCN(Cc3ccccc3)CC2)n1 [SB-219980] the “%Inh” value (FLT1) was 0%, the “%Inh” value (FLT3-autoinhibited) was 18% and the “%Inh” value (FLT3) was 0%. For the same compound, the “%Inh” value (FLT4) was 0%, the “%Inh” value (FRK) was 10% and the “%Inh” value (FYN) was 0%. The “%Inh” value (GAK) was 12%, the “%Inh” value (GCN2(Kin.Dom.2,S808G)) was 1% and the “%Inh” value (GRK1) was 27%. For the same compound, the “%Inh” value (GRK2) was 36%, the “%Inh” value (GRK3) was 6% and the “%Inh” value (GRK4) was 0%. For the same compound, the “%Inh” value (GRK7) was 6%, the “%Inh” value (GSK3A) was 16% and the “%Inh” value (GSK3B; [1]) was 11%. The “%Inh” value (HASPIN) was 0%, the “%Inh” value (HCK) was 9% and the “%Inh” value (HIPK1) was 0%. The “%Inh” value (HIPK2) was 0% and the “%Inh” value (HIPK3) was 0%.

COC(=O)C(NC(=O)NC1CCN(c2ccnc(Nc3ccc(F)cc3)n2)C1)c1ccccc1 (centres unmarked) [GSK1379712] was tested, and the “%Inh” value (FLT1) was 14%, the “%Inh” value (FLT3-autoinhibited) was 8% and the “%Inh” value (FLT3) was 0%. For the same compound, the “%Inh” value (FLT4) was 0%, the “%Inh” value (FRK) was 0% and the “%Inh” value (FYN) was 31%. For the same compound, the “%Inh” value (GAK) was 0%, the “%Inh” value (GCN2(Kin.Dom.2,S808G)) was 2% and the “%Inh” value (GRK1) was 0%. The “%Inh” value (GRK2) was 4%, the “%Inh” value (GRK3) was 18% and the “%Inh” value (GRK4) was 0%. The “%Inh” value (GRK7) was 0%, the “%Inh” value (GSK3A) was 16% and the “%Inh” value (GSK3B; [1]) was 4%. The “%Inh” value (HASPIN) was 0%, the “%Inh” value (HCK) was 0% and the “%Inh” value (HIPK1) was 12%. For the same compound, the “%Inh” value (HIPK2) was 0% and the “%Inh” value (HIPK3) was 48%.

In the case of CNc1nc(-c2ccc3c(N)n[nH]c3c2)cc(N2C[C@@H](C(=O)Nc3ccccc3)CC[C@H]2C)n1 [GSK2298859], the “%Inh” value (FLT1) was 35%, the “%Inh” value (FLT3-autoinhibited) was 0% and the “%Inh” value (FLT3) was 0%. The “%Inh” value (FLT4) was 12%, the “%Inh” value (FRK) was 0% and the “%Inh” value (FYN) was 2%. For the same compound, the “%Inh” value (GAK) was 0%, the “%Inh” value (GCN2(Kin.Dom.2,S808G)) was 0% and the “%Inh” value (GRK1) was 100%. The “%Inh” value (GRK2) was 0%, the “%Inh” value (GRK3) was 0% and the “%Inh” value (GRK4) was 0%. The “%Inh” value (GRK7) was 0%, the “%Inh” value (GSK3A) was 26% and the “%Inh” value (GSK3B; [1]) was 0%. The “%Inh” value (HASPIN) was 13%, the “%Inh” value (HCK) was 0% and the “%Inh” value (HIPK1) was 0%. For the same compound, the “%Inh” value (HIPK2) was 0% and the “%Inh” value (HIPK3) was 1%.

For O=C(Nc1n[nH]c2cc(-c3ccsc3)ccc12)C1CC1 [SB-732932], the “%Inh” value (FLT1) was 14%, the “%Inh” value (FLT3-autoinhibited) was 29% and the “%Inh” value (FLT3) was 75%. For the same compound, the “%Inh” value (FLT4) was 0%, the “%Inh” value (FRK) was 0% and the “%Inh” value (FYN) was 4%. For the same compound, the “%Inh” value (GAK) was 28%, the “%Inh” value (GCN2(Kin.Dom.2,S808G)) was 0% and the “%Inh” value (GRK1) was 0%. For the same compound, the “%Inh” value (GRK2) was 0%, the “%Inh” value (GRK3) was 40% and the “%Inh” value (GRK4) was 79%. For the same compound, the “%Inh” value (GRK7) was 0%, the “%Inh” value (GSK3A) was 38% and the “%Inh” value (GSK3B; 1 µM) was 29%. The “%Inh” value (HASPIN) was 43%, the “%Inh” value (HCK) was 0% and the “%Inh” value (HIPK1) was 7%. For the same compound, the “%Inh” value (HIPK2) was 26% and the “%Inh” value (HIPK3) was 24%.

COc1ccc2cc(-c3nc(-c4ccccc4C(C)C)[nH]c3-c3ccncc3)ccc2c1 [SB-660566] was tested, and the “%Inh” value (FLT1) was 19%, the “%Inh” value (FLT3-autoinhibited) was 4% and the “%Inh” value (FLT3) was 0%. For the same compound, the “%Inh” value (FLT4) was 22%, the “%Inh” value (FRK) was 8% and the “%Inh” value (FYN) was 12%. For the same compound, the “%Inh” value (GAK) was 40%, the “%Inh” value (GCN2(Kin.Dom.2,S808G)) was 4% and the “%Inh” value (GRK1) was 0%. The “%Inh” value (GRK2) was 0%, the “%Inh” value (GRK3) was 34% and the “%Inh” value (GRK4) was 0%. The “%Inh” value (GRK7) was 0%, the “%Inh” value (GSK3A) was 2% and the “%Inh” value (GSK3B; [1]) was 17%. For the same compound, the “%Inh” value (HASPIN) was 0%, the “%Inh” value (HCK) was 0% and the “%Inh” value (HIPK1) was 0%. The “%Inh” value (HIPK2) was 0% and the “%Inh” value (HIPK3) was 25%.

In the case of Cl.Cl.Cl.N#Cc1ccc(CCNc2nccc(-c3cccc(CN4CCNCC4)c3)n2)cc1 [GSK2137462], the “%Inh” value (FLT1) was 17%, the “%Inh” value (FLT3-autoinhibited) was 0% and the “%Inh” value (FLT3) was 38%. The “%Inh” value (FLT4) was 2%, the “%Inh” value (FRK) was 4% and the “%Inh” value (FYN) was 38%. The “%Inh” value (GAK) was 26%, the “%Inh” value (GCN2(Kin.Dom.2,S808G)) was 11% and the “%Inh” value (GRK1) was 0%. The “%Inh” value (GRK2) was 0%, the “%Inh” value (GRK3) was 0% and the “%Inh” value (GRK4) was 0%. For the same compound, the “%Inh” value (GRK7) was 5%, the “%Inh” value (GSK3A) was 31% and the “%Inh” value (GSK3B; [1]) was 7%. For the same compound, the “%Inh” value (HASPIN) was 42%, the “%Inh” value (HCK) was 0% and the “%Inh” value (HIPK1) was 1%. The “%Inh” value (HIPK2) was 0% and the “%Inh” value (HIPK3) was 21%.
